Screening results (PubChem BioAssay)
Most compounds without a hit are left out; they make up all but 1.2% or so of the library.
GSH bead fluor = compound fluorescence on glutathione beads, profiling panel, artefact control, biophysical, 488/530 nm, flow cytometry. hit rate 0.25% among 190,000. fluorescence (KMESF) at 10 µM. GSH beads flow cytometry, compound fluorescence 488/530 nm; hits give high values. AID 1776, 2009; in the data active means fluorescence above about 89;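 further: glutathione beads carrying GST-tagged Bcl family fusion proteins plus one bare bead set; values are compound well signal with DMSO vehicle wells as background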
RGS16-Gao HTS = modulators of RGS16 binding to Galphao, primary screen, biochemical, human proteins, multiplexed bead flow cytometry; Regulator of G-protein signaling 16 (Homo sapiens) + Guanine nucleotide-binding protein …; bead-based flow cytometry RGS16-Galphao binding, fluorescence; actives lie on both sides; binding response (% of control), % at 10 µM; hit rate 0.38% among 220,000;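 further: Galphao activated by GDP with aluminum fluoride before binding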
RGS4-Gao reg = modulators of RGS4 binding to Galphao, primary screen, biochemical, multiplexed bead flow cytometry; binding response (% of control), % at 10 µM; actives lie on both sides; hit rate 0.33% among 220,000; AID 1415, 2008; in the data active means binding response below about 49% or above about 150%; inactive means in between;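 further: fluorescent Galphao activated with aluminum fluoride binding bead-coupled RGS4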
Target sequence (P09471 whole entry, looked up): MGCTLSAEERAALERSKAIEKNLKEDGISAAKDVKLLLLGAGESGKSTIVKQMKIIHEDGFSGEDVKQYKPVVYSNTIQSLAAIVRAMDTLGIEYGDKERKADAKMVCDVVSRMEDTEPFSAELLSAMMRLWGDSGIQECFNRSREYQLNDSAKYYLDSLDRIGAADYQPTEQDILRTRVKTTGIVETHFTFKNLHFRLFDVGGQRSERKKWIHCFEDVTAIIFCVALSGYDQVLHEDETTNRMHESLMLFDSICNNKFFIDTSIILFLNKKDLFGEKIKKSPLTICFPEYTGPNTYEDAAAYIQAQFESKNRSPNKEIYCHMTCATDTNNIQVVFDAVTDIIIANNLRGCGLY
RGS8-Gao = RGS8-Galphao binding modulators, primary screen, biochemical, multiplexed bead flow cytometry; Guanine nucleotide-binding protein G(o) subunit alpha (Homo sapiens), P09471; actives lie on both sides; response (percent of control binding), % at 10 µM; hit rate 0.34% among 220,000; AID 1423, 2008; in the data active means response below about 60% or above about 140%; inactive means in between;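 further: Galphao activated as the GDP aluminium fluoride complex binding bead-coupled RGS8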
RGS7-Gao = RGS7-Galphao binding modulators, primary screen, biochemical, multiplexed bead flow cytometry; Guanine nucleotide-binding protein G(o) subunit alpha (Homo sapiens), P09471; actives lie on both sides; binding response (% of control), % at 10 µM; hit rate 0.35% among 220,000; AID 1439, 2008; in the data active means binding response below about 49% or above about 150%; inconclusive means no clear call, values can overlap the other calls; inactive means in between;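 further: fluorescent Galphao held in activated GDP-AlF4 state binding bead-coupled RGS7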
Avidin bead fluor = green autofluorescence of compounds with avidin beads – biophysical, 488/530 nm, flow cytometry, artefact control, profiling panel | compound fluorescence 488/530 nm; hits give high values | fluorescence (KMESF) at 10 µM | hit rate 0.38% among 220,000 | AID 1775, 2009; in the data active means fluorescence above about 47
RGS4-Gao HTS = modulators of RGS–Galpha-o binding, primary screen, biochemical, multiplexed beads, flow cytometry, RGS4/7/8/16/19 | shares compounds with RGS16-Gao HTS | multiplexed bead flow cytometry | RGS4–Galpha-o binding response, % at 10 µM | hit rate 99% among 1,600;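 further: fluorescently labeled Galpha-o bound to GDP with aluminium fluoride binding biotinylated RGS beads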
Biotin-avidin = disruption of biotin probe capture by avidin, counter-screen for RGS protein interaction modulators, biochemical, flow cytometry, bead-based | shares compounds with RGS16-Gao HTS | streptavidin beads, fluorescein-biotin binding | inhibition, % at 10 µM | 1,700 tested, under 10 active | AID 1783, 2009;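 active means inhibition above 50%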;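 further: median green fluorescence of gated singlet beads compared with DMSO control wells; 0% = DMSO wells and 100% = complete loss of bead fluorescence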
RGS8-Gao confirm = RGS8-Galphao binding modulators, confirmation, biochemical, multiplexed bead flow cytometry, single concentration; AID 1836, 2009; binding response (% of control), % at 10 µM; bead-based flow cytometry RGS8-Galphao binding, fluorescence; actives lie on both sides; hit rate 3% among 1,700; shares compounds with RGS16-Gao HTS; in the data active means binding response below about 72% or above about 130%; inactive means in between;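 further: Galphao activated as GDP AlF4 complex before binding bead RGS8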
RGS7-Gao confirm = RGS7-Galphao binding modulators, confirmation, biochemical, multiplexed bead flow cytometry, single concentration; AID 1837, 2009; shares compounds with RGS16-Gao HTS; bead-based flow cytometry RGS7-Galphao binding; actives lie on both sides; hit rate 7.8% among 1,700; response (percent of control binding), % at 10 µM; in the data active means response below about 75% or above about 130%; inactive means in between;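 further: fluorescent Galphao activated with GDP and aluminum fluoride binding bead-coupled RGS7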
RGS16-Gao conf = modulators of RGS16-Galphao protein binding, confirmation, biochemical, single concentration, multiplexed bead flow cytometry. shares compounds with RGS16-Gao HTS. bead-based flow cytometry; actives lie on both sides. response (% of control binding), % at 10 µM. hit rate 4% among 1,700. AID 1838, 2009; in the data active means response below about 74% or above about 130%; inactive means in between;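 further: Galphao activated as the GDP aluminium fluoride complex binding bead-coupled RGS16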
RGS4-Gao confirm = modulators of RGS4-Galphao protein binding, confirmation, biochemical, single concentration, multiplexed bead flow cytometry. shares compounds with RGS16-Gao HTS. actives lie on both sides. binding response (% of control), % at 10 µM. hit rate 4% among 1,700. AID 1840, 2009; in the data active means binding response below about 74% or above about 130%; inactive means in between
RGS19-Gao single = regulators of RGS19-Galphao binding, confirmation, biochemical, single point, multiplexed bead flow cytometry; shares compounds with RGS16-Gao HTS; bead-based flow cytometry RGS19-Galphao binding; actives lie on both sides; response (percent of control binding), % at 10 µM; hit rate 5% among 1,700; in the data active means response below about 50% or above about 160%; inactive means in between;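 further: 100% = no compound control and 0% = blank background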
Target sequence (P09471 whole entry, looked up): as above
Target sequence (P49795 whole entry, looked up): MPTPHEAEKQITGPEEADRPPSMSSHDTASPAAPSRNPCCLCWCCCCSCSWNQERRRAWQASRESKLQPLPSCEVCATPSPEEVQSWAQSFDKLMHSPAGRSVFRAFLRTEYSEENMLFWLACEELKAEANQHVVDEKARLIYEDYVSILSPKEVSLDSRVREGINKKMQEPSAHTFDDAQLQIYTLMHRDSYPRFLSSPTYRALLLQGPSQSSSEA
Numbers without * were called inactive; [ ] = another dose, or the depositor's remark. Unless noted, how the calls were made is not given here.

Results for COC(=O)c1cn(NC(=O)c2ccc([N+](=O)[O-])cc2Cl)c(=O)c2ccccc12 ?
GSH bead fluor: 12; RGS16-Gao HTS: 102; RGS4-Gao reg: 102; RGS8-Gao: 101; RGS7-Gao: inconclusive; Avidin bead fluor: 11

How did Cc1ccccc1N=C(NO)c1nonc1N do in these assays?
GSH bead fluor: 12; RGS16-Gao HTS: 165; RGS4-Gao reg: 104; RGS8-Gao: 119; RGS7-Gao: 108; Avidin bead fluor: 10

What do the screens show for `O=C(O)C1CCCCC1C(=O)Nc1cc(Cl)ccc1Cl` (configuration not stated)?
GSH bead fluor: 30; RGS16-Gao HTS: 99; RGS4-Gao reg: 87; RGS8-Gao: 59*; RGS7-Gao: 49*; Avidin bead fluor: 5; RGS4-Gao HTS: 87*; Biotin-avidin: 1; RGS8-Gao confirm: 100; RGS7-Gao confirm: 102; RGS16-Gao conf: 101; RGS4-Gao confirm: 102; RGS19-Gao single: 105

Results for O=C(/C=C/c1ccco1)NCc1ccc(F)cc1 ?
GSH bead fluor: 20; RGS16-Gao HTS: 102; RGS4-Gao reg: 105; RGS8-Gao: 100; RGS7-Gao: 100; Avidin bead fluor: 10

Results for O=C(Nc1ccc(F)cc1)NC1(C(=O)NCc2cccs2)CCCCC1 ?
GSH bead fluor: 24; RGS16-Gao HTS: 126; RGS4-Gao reg: 109; RGS8-Gao: 105; RGS7-Gao: 104; Avidin bead fluor: 10

What do the screens show for `Cc1cc(C)c2c(N)c(C(=O)NCC3CCCCC3)sc2n1`?
GSH bead fluor: 9; RGS16-Gao HTS: 104; RGS4-Gao reg: 98; RGS8-Gao: 100; RGS7-Gao: 103; Avidin bead fluor: 10

How did CCN1/C(=C\C=C(C(C)=O)C(C)=O)Sc2ccccc21 do in these assays?
GSH bead fluor: 14; RGS16-Gao HTS: 94; RGS4-Gao reg: 95; RGS8-Gao: 100; RGS7-Gao: 98; Avidin bead fluor: 6

Results for COc1ccc(NC(=O)CSc2nnc(CNC(=O)COc3ccc(Cl)cc3)o2)c(OC)c1 ?
GSH bead fluor: 14; RGS16-Gao HTS: 104; RGS4-Gao reg: 105; RGS8-Gao: 104; RGS7-Gao: 106; Avidin bead fluor: 38

Results for CC(=O)N1CCN(c2ccc([N+](=O)[O-])c(-n3nc(C)cc3C)c2)CC1 ?
GSH bead fluor: 8; RGS16-Gao HTS: 10; RGS4-Gao reg: 79; RGS8-Gao: 60*; RGS7-Gao: 84; Avidin bead fluor: 1; RGS4-Gao HTS: 79*; Biotin-avidin: -2; RGS8-Gao confirm: 92; RGS7-Gao confirm: 86; RGS16-Gao conf: 90; RGS4-Gao confirm: 92; RGS19-Gao single: 86

What do the screens show for `CCOC(=O)c1cnc2c(OC)cccc2c1Nc1ccc2c(c1)OCCO2`?
GSH bead fluor: 6; RGS16-Gao HTS: 108; RGS4-Gao reg: 102; RGS8-Gao: 103; RGS7-Gao: 101; Avidin bead fluor: 3

What do the screens show for `O=C1c2ccccc2C(=O)N1CCN1CCOCC1`?
GSH bead fluor: 20; RGS16-Gao HTS: 120; RGS4-Gao reg: 92; RGS8-Gao: 99; RGS7-Gao: 259*[activator]; Avidin bead fluor: 233*; RGS4-Gao HTS: 92*

What do the screens show for `Cc1ccc(N(CCC#N)C(=O)CCl)cc1C`?
GSH bead fluor: 7; RGS16-Gao HTS: 21*; RGS4-Gao reg: 95; RGS8-Gao: 80; RGS7-Gao: 92; Avidin bead fluor: 9; RGS4-Gao HTS: 95*; Biotin-avidin: 0; RGS8-Gao confirm: 101; RGS7-Gao confirm: 102; RGS16-Gao conf: 103; RGS4-Gao confirm: 104; RGS19-Gao single: 107

How did O=C(NCCCn1ccnc1)c1cc(S(=O)(=O)N2CCOCC2)ccc1F do in these assays?
GSH bead fluor: 12; RGS16-Gao HTS: 99; RGS4-Gao reg: 99; RGS8-Gao: 98; RGS7-Gao: 100; Avidin bead fluor: 22

Results for Cc1ccc2c(c1)NC(=O)C(CC(=O)NCc1cccnc1)O2 (configuration not stated) ?
GSH bead fluor: 21; RGS16-Gao HTS: 285; RGS4-Gao reg: 154*[activator]; RGS8-Gao: 161*[activator]; RGS7-Gao: 145; Avidin bead fluor: 3; Biotin-avidin: -1; RGS8-Gao confirm: 97; RGS7-Gao confirm: 104; RGS16-Gao conf: 98; RGS4-Gao confirm: 99; RGS19-Gao single: 100

How did CCOC(=O)C1CCCN(C(=O)c2cc(-c3ccc(F)cc3)nc3ccccc23)C1 (configuration not stated) do in these assays?
GSH bead fluor: 11; RGS16-Gao HTS: 113; RGS4-Gao reg: 101; RGS8-Gao: 103; RGS7-Gao: 104; Avidin bead fluor: 23
